# Screen size: about 410,000 compounds; about 5,000 (1.2%) were called active. Where a call stands in place of a potency, no number is given. Another 13% or so got no clear call; they are omitted. Calls come from the whole dose curve; as a rule, active = well fitted inhibition curve with a large enough effect; inconclusive = small, poorly fitted or top-dose-only effect; inactive = no such curve, though single readings can be large or run the other way. This excerpt belongs to a sample that is enriched for actives.
# Assay: qHTS for Inhibitors of TGF-b; note: nearly all actives have a fitted effect of over 65% in size
# Conditions: HepG2 CAGA-GFP TGF-b/SMAD3 reporter, GFP fluorescence, 18 h, TGF-beta stimulated, 500 pg/mL final; series mostly up to 46.1 µM
# Procedure, shortened: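 HEPG2 CAGA-GFP cells (1000/well, DMEM with 1% FBS) were pre-incubated 2 h at 37 degrees C, given compound by pin tool, then stimulated with TGF-beta at 500 pg/mL final for 18 h before per-cell GFP fluorescence imaging.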
# Potency is the fitted concentration of half-maximal effect.
row,SMILES,Potency
1,COc1cc(OC)c(NC(=O)c2cnc(N3CCCC3)nc2C)cc1Cl,inactive
2,O=C(Nc1cccc(Cl)c1)c1csnn1,inactive
3,O=C(NCc1cn2ccsc2n1)Nc1cccc(Cl)c1,inactive
4,CCN(C(=O)COc1ccc(C(=O)c2ccccc2)cc1)c1ccccc1,inactive
5,Cc1cc(Nc2cccc(C(F)(F)F)c2)nc2ccc(NC(=O)c3ccc(=O)[nH]c3)cc12,inactive
6,O=C(Nc1ccc(Br)cc1)c1ccc(Br)c(S(=O)(=O)NCc2ccccc2)c1,12.6 µM (active)
7,COc1ccc(S(=O)(=O)NCCOc2ccccc2)cc1F,inactive
8,Nc1ccc(/C=C/c2ccnc3ccccc23)c([N+](=O)[O-])c1,inactive
9,CCc1ccc(NC(=O)CCS(=O)(=O)c2cc3c(cc2Cl)NC(=O)CO3)cc1,inactive
10,CN(CCC#N)c1ccc(C=O)cc1,inactive
11,COc1ccc(CNc2nc(-c3ccccc3)nn2C(=O)c2ccccc2OC)cc1,inactive
12,CCOC(=O)c1cc2c(n(-c3ccc(C)cc3)c1=O)CCCC2=O,inactive
13,Cc1cccc(C)c1NC(=O)N1CC(C)OC(C)C1 (stereo unspecified),inactive
14,CC(=O)N1c2ccccc2CC1C(=O)N1CCN(c2ccc(F)cc2)CC1 (stereo unspecified),inactive
15,CS(=O)c1ccc(/C=C2\C=Cc3ccccc32)cc1 (stereo unspecified),inactive
16,COc1cccc2c1C(=O)c1c(O)c3c(c(O)c1C2=O)CC(O)(C(C)=NNC(=O)c1ccc(Cl)c(Cl)c1)CC3OC1CC(N)C(O)C(C)O1 (stereo unspecified),1.12 µM (active)
17,CC(C)Cn1c(N)c(C(=O)NCc2cccs2)c2nc3ccccc3nc21,15.8 µM (active)
18,Cc1ccc(C)c(S(=O)(=O)n2nc(C)c(S(=O)(=O)N3CCC(C)CC3)c2C)c1,inactive
19,CC(Nc1nc(C(F)(F)F)nc2ccccc12)c1cccs1 (stereo unspecified),17.8 µM (active)
20,CCc1cccc(NC(=O)CSc2nccn2C)c1,inactive
21,Cc1cc(=O)oc2cc(OCC(=O)N3CCN(c4ccc(F)cc4)CC3)c(Cl)cc12,inactive
22,Cc1ccccc1C(=O)N(Cc1ccc(N(C)C)cc1)CC1CCCO1 (stereo unspecified),inactive

row,SMILES,Potency
1,Cc1ccc(S(=O)(=O)Nc2ccc3c(c2)C(=O)N([C@H](C)CO)C[C@@H](C)[C@@H](CN(C)C(=O)Nc2cccc4ccccc24)O3)cc1,11.2 µM (active)
2,CCC(=O)N1c2ccccc2CC1C(=O)N1CCN(c2ccccc2F)CC1 (stereo unspecified),inactive
3,COc1ccc(-c2onc(C)c2-c2ccc3c(c2)OCCO3)c(O)c1,15.8 µM (active)
4,COc1ccc(CCN2C(=O)C(C)=C(C)C2=O)cc1OC,inactive
5,Cc1ccc(S(=O)(=O)NCc2nc3nc(C)cc(C)n3n2)cc1,inactive
6,CCc1ccc(NC(=O)N2CCN(C(=O)c3nsc4ccccc34)CC2)cc1,inactive
7,Cc1ccc(S(=O)(=O)N2CCN(c3nc(-n4cnc5ccccc54)nc4ccccc34)CC2)cc1,inactive
8,Cc1ccc2nc(-c3ccccc3)c(CC3CCCCC3)n2c1,inactive
9,COc1ccc(N2C(=O)CSC23C(=O)N(Cc2cccc(F)c2)c2ccccc23)cc1Cl (stereo unspecified),inactive
10,Cc1nc2ccn(Cc3cccnc3)c(=O)c2cc1C(=O)N1CCN(c2ccccc2F)CC1,inactive
11,COc1ccc(C2C(=O)N(C3CCCCCC3)CC(=O)N2CCc2ccc(Cl)cc2)cc1OC (stereo unspecified),inactive
12,O=C1c2ccccc2C(=O)N1CCOc1ccc(F)cc1,inactive
13,Cc1c(C(=O)Nc2ccccn2)oc2ccc(Br)cc12,inactive
14,Cc1c(CNC(C)c2ccccc2)c(C(=O)O)c(C)n1Cc1c(F)cccc1Cl (stereo unspecified),inactive
15,COc1ccc(/C=C/c2ccccn2)cc1OC,inactive
16,CN(C)c1ccc(/C=C/c2c3ccccc3nc3ccccc23)cc1,inactive
17,O=C(O)C1=C/C(=C/C=[N+]2c3cc(O)c(O[C@H]4OC(CO)[C@@H](O)[C@@H](O)[C@@H]4O)cc3C[C@@H]2C(=O)[O-])C[C@H](C(=O)O)N1 (stereo partly specified),inactive
18,Cc1cccc(C)c1NC(=O)C(Cl)C(=O)c1ccccc1 (stereo unspecified),11.2 µM (active)
19,CCOC(=O)c1c(-c2ccccc2)oc2cc(Br)c(O)c(C=O)c12,inactive
20,O=C(CCl)N(Cc1cccc([N+](=O)[O-])c1)c1cccc(Cl)c1,11.2 µM (active)
21,COc1ccccc1-c1cc2nc(C)c(CCC(=O)O)c(C)n2n1,inactive
22,O=C(CSc1ncc(-c2ccccc2)[nH]1)Nc1ccc(F)cc1F,inactive

row,SMILES,Potency
1,O=C(Nc1cc(C(F)(F)F)ccc1Cl)c1cc2nc(-c3ccc4c(c3)OCO4)cc(C(F)(F)F)n2n1,inactive
2,COc1ccc(Nc2ncc(C(=O)Nc3cc(C)ccc3OC)c3ccccc23)cc1,inactive
3,Cc1ccccc1C(=O)Nc1cc(C)c(O)c(-c2nc3ccccc3o2)c1,inactive
4,COc1ccc(N2CCN(CCNC(=O)c3nnc(Cc4c(F)cccc4Cl)o3)CC2)cc1,inactive
5,Cc1noc(C)c1NC(=O)Nc1ccc2c(c1)C(=O)N([C@H](C)CO)C[C@H](C)[C@@H](CN(C)C(=O)Nc1ccccc1)O2,inactive
6,COc1ccc(Cl)cc1S(=O)(=O)N1CCC(c2ccncc2)CC1,inactive
7,COc1ccc(/C=C/C(=O)Nc2ccc(C)cc2)cc1S(=O)(=O)N1CCOCC1,inactive
8,Cc1cccc(C)c1-n1ncc(C(=O)NCCCN2CCCCC2)c1C1CCN(C(=O)OC(C)(C)C)CC1,inactive
9,COCCNS(=O)(=O)c1cc(-c2nn3c(C)nnc3c3ccccc23)ccc1C,inactive
10,Cc1oc2c(F)c(F)c(F)c(F)c2c1S(=O)(=O)Nc1cccc(C(F)(F)F)c1,7.08 µM (active)
11,Oc1c(CN2CCCC2)cc(COCc2ccccc2)c2cccnc12,4.47 µM (active)
12,COc1ccc(CNc2nc(-c3ccc(Cl)cc3)nn2S(=O)(=O)c2ccc(C)cc2)cc1,inactive
13,O=C(Nc1ccccc1F)C(c1ccccc1)N1Cc2ccccc2C1=O (stereo unspecified),inactive
14,COc1ccc(NC(=O)c2sc3nc(-c4cc5cccc(OC)c5oc4=O)[nH]c(=O)c3c2C)cc1,inactive
15,COc1ccc(-c2nc(CN3CCC(C(=O)NCc4ccccc4)CC3)c(C)o2)cc1OC,inactive
16,CCNS(=O)(=O)c1ccc(NC(=O)Nc2cccc(C(F)(F)F)c2)cc1,12.6 µM (active)
17,CCCNC(=O)c1ccc(Cn2c(SCC(N)=O)nc3ccccc3c2=O)cc1,inactive
18,CC1=NNC(=O)C1CCC(=O)N/N=C(\C)c1ccc(Cl)cc1 (stereo unspecified),inactive
19,Cc1ccc(CC2(C)C(=O)Nc3ccc(OC(F)(F)F)cc32)cc1 (stereo unspecified),15.8 µM (active)
20,Cc1csc[n+]1CCC1CCCCC1,inactive
21,O=C(Nc1nnc(SCc2c(Cl)cccc2Cl)s1)c1cccc([N+](=O)[O-])c1,inactive
22,CC1=C(C(=O)N(C)C)CC(CC(=O)NCCc2ccccn2)C(=O)N1CCC1=CCCCC1 (stereo unspecified),inactive

# Source: PubChem BioAssay AID588855 (National Center for Advancing Translational Sciences (NCATS), 2011)
